This is part of a sample that, as a whole, favours compounds with a hit. Of some 83,000 tested, about 20% had one in any assay.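 Plates (96-well) were seeded with cells, treated with compound at one concentration, and incubated for 48 hours before percent growth was determined.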 A number with no mark means an inactive call. Activity calls are given as the source filed them. The calls were made as follows: active = growth percent below 10; inactive = the rest.
Legend:
Assay in all cases: NCI-60 one-dose screen, 48 h (100 = growth as untreated, 0 = no growth, -100 = all killed)
Settings in all cases: 10 µM
[1] = system: NCI-H23 lung
[2] = system: NCI-H226 lung
[3] = system: NCI-H322M lung
[4] = system: HOP-62 NSCLC
[5] = system: NCI-H460 lung
[6] = system: NCI-H522 lung
[7] = system: A549/ATCC NSCLC
[8] = system: 786-0 renal
[9] = system: COLO 205 colon
[10] = system: DU-145 prostate

SMILES	growth [1]	growth [2]	growth [3]	growth [4]	growth [5]	growth [6]	growth [7]	growth [8]	growth [9]	growth [10]
COc1cc(C(=O)/C=C/c2cc(-c3cc(OC)c(OC)c(OC)c3)n[nH]2)cc(OC)c1OC	68.4%	36.8%	-8.96% (active)	-30.1% (active)	29.7%	-75.5% (active)	53.6%	-71.7% (active)	-88.3% (active)	4.4% (active)
COc1ccc2c(c1)C(=O)c1c-2c(=O)n(CCCN(C)C)c2cc(OC)c(OC)cc12	48.8%	70.5%	80%	51.4%	10.9%	56.5%	56.3%	71.8%	100%	26.9%
Nc1c(C(=O)Nc2cccc(Br)c2)sc2nc3c(cc12)C(O)CCC3 (stereo not given)	34.9%	68.6%	48.8%	38.1%	11.3%	-4.01% (active)	30.1%	45.1%	-1.49% (active)	-0.178% (active)
N=C(N)c1ccc(-c2ccc(-c3cccs3)s2)s1	51.8%	74.2%	-29.8% (active)	-67.4% (active)	-82.2% (active)	-69.5% (active)	-63.2% (active)	-88.6% (active)	-93.8% (active)	-91.6% (active)
O=C1OCC2=C1C(c1cccc(Cl)c1)c1cc3c(cc1N2CCO)CCC3 (stereo not given)	8.79% (active)	-18.1% (active)	33%	21%	-12.7% (active)	-29.2% (active)	11.7%	18%	-47.1% (active)	-46.2% (active)
COc1ccc(NC(=O)Cc2nc3nc4sc(C)c(C)c4c(=O)n3[nH]2)cc1	101%	86.7%	94.5%	107%	110%	90.3%	91.2%	104%	118%	110%
O=C1C(c2ccccc2)C2C=CC(C2)N1O (stereo not given)	105%	101%	102%	105%	111%	96.4%	112%	102%	104%	114%
O=c1oc2cc(OS(=O)(=O)c3ccccc3)ccc2c2c1CCCCC2	68.4%	59.6%	82.6%	78.2%	28.4%	66.4%	34.7%	68.8%	31.1%	84.8%
O=C(O)c1ccc(P(=O)(O)O)c([N+](=O)[O-])c1	115%	94.4%	102%	101%	103%	99.1%	93%	110%	112%	108%
Nc1nc(N)c(NC(=O)CNc2ccc(C(=O)O)cc2)c(N)n1	112%	98%	106%	107%	110%	92%	102%	107%	110%	121%
Oc1[nH]c2ccc(Cl)cc2c1/C=c1/ccc2c(c1)N=C(c1cc(F)cc(F)c1)N=2	64%	86.1%	93.2%	58.7%	63.8%	33.7%	57.4%	85.9%	77.1%	81.8%
CCN(CC)CCCC(C)Nc1ccc2ccc(Cl)cc2n1 (stereo not given)	98.5%	93.1%	102%	86.9%	102%	92%	98.3%	93.8%	95.7%	114%
Nc1nccc(Nc2ccccc2)n1	101%	91.7%	115%	102%	109%	135%	99.1%	96.4%	114%	109%
COC(=O)c1c(-c2ccccc2)csc1NC(=O)c1c(-c2ccccc2)noc1C	61.4%	49.6%	56.6%	52.1%	-15.3% (active)	36.1%	-18.6% (active)	24.1%	60.6%	39.7%
O=C1/C(=C\c2ccccc2)CN(C(=O)c2ccccc2F)C/C1=C\c1ccccc1	33.8%	27.9%	74.6%	17.9%	51.6%	-3.31% (active)	53.3%	-40.8% (active)	14.6%	7.15% (active)
C[C@@H]1C=C2C(=O)O[C@@H]3CC[C@H](C1)[C@]23O	80.6%	106%	82.5%	71.7%	80.9%	2.22% (active)	67.1%	103%	74%	-25.9% (active)
Cc1cc(N(CCCNc2ccnc3cc(Cl)ccc23)Cc2ccc3c(c2)OCO3)nc(N2CCOCC2)n1	50.9%	67.2%	37.5%	10.1%	20.2%	8.51% (active)	28.7%	-20.4% (active)	-54% (active)	38%
O=S(=O)(NCCCNc1nccc(-c2c(-c3ccc(F)cc3)nc3sccn23)n1)c1ccc(F)cc1	56.2%	40%	43.2%	74%	26.9%	36.4%	25.9%	59%	21%	44.6%
CC(=O)OCc1cc(-c2nc3ccccc3[nH]c2=O)nn1-c1ccc(Cl)cc1	91.5%	93%	107%	94.9%	104%	-30.6% (active)	52%	96.4%	126%	110%
O=C(CCCCC[P+](c1ccccc1)(c1ccccc1)c1ccccc1)NC(COC(=O)C(Cl)Cl)(COC(=O)C(Cl)Cl)COC(=O)C(Cl)Cl	108%	102%	99.5%	96.1%	106%	126%	96.5%	99.6%	98.1%	114%
CN(C)N=Nc1nn(C(=O)Nc2ccc(Cc3ccccc3)cc2)c2ccccc12	61%	69.2%	81.3%	70.6%	11.4%	42.3%	31.5%	49.9%	-53.4% (active)	60.8%
CCN(CC)CCCC(C)Nc1nc(-c2ccc(OC)cc2)nc2cc(Cl)ccc12 (stereo not given)	73.2%	91.7%	65.4%	70.5%	72.5%	35.6%	69.6%	65.5%	41.6%	77.9%
CC(C)N(CCNc1nc(C(Cl)(Cl)Cl)nc2cc(Cl)ccc12)C(C)C	-0.581% (active)	0.531% (active)	33.5%	-41.4% (active)	-45.6% (active)	-68.4% (active)	-41.6% (active)	-76.4% (active)	-89.8% (active)	-15% (active)
C#Cc1ccc(-n2c(/C=C/c3ccc(Cl)c(F)c3)nc3ncccc3c2=O)cc1	18.3%	-74.5% (active)	-25% (active)	-57.6% (active)	-25.8% (active)	-66.7% (active)	-8.32% (active)	7.88% (active)	-90.2% (active)	3.49% (active)
O=C(Nc1cccc(-n2cc(-c3ccncc3)c(-c3ccc(O)c(Cl)c3)n2)c1)Nc1cccc(C(F)(F)F)c1	-5.75% (active)	57.5%	-10.3% (active)	-3.45% (active)	-4.53% (active)	-6.25% (active)	-6.05% (active)	14.9%	22.7%	12.8%
CN1c2ccccc2[C@]2(Cc3ccccc3)Cc3ccccc3N[C@H]12	91.4%	98.2%	111%	120%	111%	71.7%	109%	106%	118%	115%
CCC1(C(C)C)NC(=O)NC1=O (stereo not given)	99.1%	96.4%	110%	96%	110%	101%	96.1%	97.7%	115%	104%
